The supplement of paper PMC4466140

What was measured:
Assay in all cases: SPOT peptide array binding signal intensity (averaged, normalized) (arbitrary units (background-subtracted, floor 0; scale differs between SH3 domains)); higher = stronger binding of the SH3 domain to the peptide
AgAbp1 = molecular target: AgAbp1
Procedure, shortened: (§1)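 To measure binding, SH3 domains from four yeast species were fused to GST, expressed in E. coli BL21(DE3) and purified on glutathione Sepharose. Each domain was incubated at 10 μg/ml overnight at 4°C on cellulose membranes with synthetic 15-mer peptides whose cysteines were replaced by serines. Anti-GST antibody, an HRP anti-mouse secondary and luminol were used for detection, and images were quantified with Genespotter. Reported binding signal is normalized, background-subtracted spot intensity averaged over replicates, in arbitrary units that differ between domains.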

AgBbc1 = molecular target: AgBbc1
Procedure, shortened: as §1

AgBem1-D1 = molecular target: AgBem1-D1
Procedure, shortened: as §1

AgBzz1-D1 = molecular target: AgBzz1-D1
Procedure, shortened: as §1

AgBzz1-D2 = molecular target: AgBzz1-D2
Procedure, shortened: as §1

AgCyk3 = molecular target: AgCyk3
Procedure, shortened: as §1

AgFus1 = molecular target: AgFus1
Procedure, shortened: as §1

AgHof1 = molecular target: AgHof1
Procedure, shortened: as §1

AgHse1 = molecular target: AgHse1
Procedure, shortened: as §1

AgLsb1 = molecular target: AgLsb1
Procedure, shortened: as §1

AgLsb4 = molecular target: AgLsb4
Procedure, shortened: as §1

AgMyo5 = molecular target: AgMyo5
Procedure, shortened: as §1

AgNbp2 = molecular target: AgNbp2
Procedure, shortened: as §1

AgRvs167 = molecular target: AgRvs167
Procedure, shortened: as §1

AgSho1 = molecular target: AgSho1
Procedure, shortened: as §1

AgSla1-D1-D2 = molecular target: AgSla1-D1-D2
Procedure, shortened: as §1

AgSla1-D3 = molecular target: AgSla1-D3
Procedure, shortened: as §1

CaAbp1-D1 = molecular target: CaAbp1-D1
Procedure, shortened: as §1

CaAbp1-D2 = molecular target: CaAbp1-D2
Procedure, shortened: as §1

CaBbc1 = molecular target: CaBbc1
Procedure, shortened: as §1

CaBem1-D1 = molecular target: CaBem1-D1
Procedure, shortened: as §1

CaBzz1-D1 = molecular target: CaBzz1-D1
Procedure, shortened: as §1

CaBzz1-D2 = molecular target: CaBzz1-D2
Procedure, shortened: as §1

CaCyk3 = molecular target: CaCyk3
Procedure, shortened: as §1

CaFus1 = molecular target: CaFus1
Procedure, shortened: as §1

CaHof1 = molecular target: CaHof1
Procedure, shortened: as §1

CaHse1 = molecular target: CaHse1
Procedure, shortened: as §1

CaLsb1 = molecular target: CaLsb1
Procedure, shortened: as §1

CaLsb4 = molecular target: CaLsb4
Procedure, shortened: as §1

CaMyo5 = molecular target: CaMyo5
Procedure, shortened: as §1

CaNbp2 = molecular target: CaNbp2
Procedure, shortened: as §1

CaRvs167 = molecular target: CaRvs167
Procedure, shortened: as §1

CaRvs167-3 = molecular target: CaRvs167-3
Procedure, shortened: as §1

CaSho1 = molecular target: CaSho1
Procedure, shortened: as §1

CaSla1-D1-D2 = molecular target: CaSla1-D1-D2
Procedure, shortened: as §1

CaSla1-D3 = molecular target: CaSla1-D3
Procedure, shortened: as §1

ScAbp1 = molecular target: ScAbp1
Procedure, shortened: as §1

ScBbc1 = molecular target: ScBbc1
Procedure, shortened: as §1

ScBem1-D1 = molecular target: ScBem1-D1
Procedure, shortened: as §1

ScBzz1-D1 = molecular target: ScBzz1-D1
Procedure, shortened: as §1

ScBzz1-D2 = molecular target: ScBzz1-D2
Procedure, shortened: as §1

ScCyk3 = molecular target: ScCyk3
Procedure, shortened: as §1

ScFus1 = molecular target: ScFus1
Procedure, shortened: as §1

ScHof1 = molecular target: ScHof1
Procedure, shortened: as §1

ScHse1 = molecular target: ScHse1
Procedure, shortened: as §1

ScLsb1 = molecular target: ScLsb1
Procedure, shortened: as §1

ScLsb2 = molecular target: ScLsb2
Procedure, shortened: as §1

ScLsb3 = molecular target: ScLsb3
Procedure, shortened: as §1

ScLsb4 = molecular target: ScLsb4
Procedure, shortened: as §1

ScMyo3 = molecular target: ScMyo3
Procedure, shortened: as §1

ScMyo5 = molecular target: ScMyo5
Procedure, shortened: as §1

ScNbp2 = molecular target: ScNbp2
Procedure, shortened: as §1

ScPex13 = molecular target: ScPex13
Procedure, shortened: as §1

ScRvs167 = molecular target: ScRvs167
Procedure, shortened: as §1

ScSho1 = molecular target: ScSho1
Procedure, shortened: as §1

ScSla1-D1-D2 = molecular target: ScSla1-D1-D2
Procedure, shortened: as §1

ScSla1-D3 = molecular target: ScSla1-D3
Procedure, shortened: as §1

SpAbp1-D1 = molecular target: SpAbp1-D1
Procedure, shortened: as §1

SpBbc1 = molecular target: SpBbc1
Procedure, shortened: as §1

SpBzz1-D1 = molecular target: SpBzz1-D1
Procedure, shortened: as §1

SpBzz1-D2 = molecular target: SpBzz1-D2
Procedure, shortened: as §1

SpCyk3 = molecular target: SpCyk3
Procedure, shortened: as §1

SpHof1 = molecular target: SpHof1
Procedure, shortened: as §1

SpHof1-2 = molecular target: SpHof1-2
Procedure, shortened: as §1

SpHof1-3 = molecular target: SpHof1-3
Procedure, shortened: as §1

SpHse1 = molecular target: SpHse1
Procedure, shortened: as §1

SpLsb1 = molecular target: SpLsb1
Procedure, shortened: as §1

SpLsb4 = molecular target: SpLsb4
Procedure, shortened: as §1

SpMyo1 = molecular target: SpMyo1
Procedure, shortened: as §1

SpNbp2 = molecular target: SpNbp2
Procedure, shortened: as §1

SpPex13 = molecular target: SpPex13
Procedure, shortened: as §1

SpRvs167 = molecular target: SpRvs167
Procedure, shortened: as §1

SpSla1-D1-D2 = molecular target: SpSla1-D1-D2
Procedure, shortened: as §1

SpSla1-D3 = molecular target: SpSla1-D3
Procedure, shortened: as §1

Binder: AATTSTPPLPRRRAT
- SPOT peptide array binding signal intensity (AgAbp1): 73
- SPOT peptide array binding signal intensity (AgBbc1): 800
- SPOT peptide array binding signal intensity (AgBem1-D1): ≤ 0
- SPOT peptide array binding signal intensity (AgBzz1-D1): 188
- SPOT peptide array binding signal intensity (AgBzz1-D2): 53.5
- SPOT peptide array binding signal intensity (AgCyk3): 3
- SPOT peptide array binding signal intensity (AgFus1): 5
- SPOT peptide array binding signal intensity (AgHof1): 142
- SPOT peptide array binding signal intensity (AgHse1): 21
- SPOT peptide array binding signal intensity (AgLsb1): 464
- SPOT peptide array binding signal intensity (AgLsb4): 5320
- SPOT peptide array binding signal intensity (AgMyo5): 12.5
- SPOT peptide array binding signal intensity (AgNbp2): ≤ 0
- SPOT peptide array binding signal intensity (AgRvs167): 591
- SPOT peptide array binding signal intensity (AgSho1): ≤ 0
- SPOT peptide array binding signal intensity (AgSla1-D1-D2): 6
- SPOT peptide array binding signal intensity (AgSla1-D3): ≤ 0
- SPOT peptide array binding signal intensity (CaAbp1-D1): 142
- SPOT peptide array binding signal intensity (CaAbp1-D2): 229
- SPOT peptide array binding signal intensity (CaBbc1): 1600
- SPOT peptide array binding signal intensity (CaBem1-D1): 11
- SPOT peptide array binding signal intensity (CaBzz1-D1): 520
- SPOT peptide array binding signal intensity (CaBzz1-D2): 362
- SPOT peptide array binding signal intensity (CaCyk3): 60.5
- SPOT peptide array binding signal intensity (CaFus1): 68
- SPOT peptide array binding signal intensity (CaHof1): 8.75
- SPOT peptide array binding signal intensity (CaHse1): ≤ 0
- SPOT peptide array binding signal intensity (CaLsb1): 8.5
- SPOT peptide array binding signal intensity (CaLsb4): 5270
- SPOT peptide array binding signal intensity (CaMyo5): 8
- SPOT peptide array binding signal intensity (CaNbp2): 94
- SPOT peptide array binding signal intensity (CaRvs167): 700
- SPOT peptide array binding signal intensity (CaRvs167-3): 1
- SPOT peptide array binding signal intensity (CaSho1): 7
- SPOT peptide array binding signal intensity (CaSla1-D1-D2): 906
- SPOT peptide array binding signal intensity (CaSla1-D3): ≤ 0
- SPOT peptide array binding signal intensity (ScAbp1): 109
- SPOT peptide array binding signal intensity (ScBbc1): 726
- SPOT peptide array binding signal intensity (ScBem1-D1): 3
- SPOT peptide array binding signal intensity (ScBzz1-D1): 10.5
- SPOT peptide array binding signal intensity (ScBzz1-D2): 9
- SPOT peptide array binding signal intensity (ScCyk3): 16
- SPOT peptide array binding signal intensity (ScFus1): ≤ 0
- SPOT peptide array binding signal intensity (ScHof1): 9.75
- SPOT peptide array binding signal intensity (ScHse1): 70
- SPOT peptide array binding signal intensity (ScLsb1): 232
- SPOT peptide array binding signal intensity (ScLsb2): 202
- SPOT peptide array binding signal intensity (ScLsb3): 6300
- SPOT peptide array binding signal intensity (ScLsb4): 2060
- SPOT peptide array binding signal intensity (ScMyo3): ≤ 0
- SPOT peptide array binding signal intensity (ScMyo5): ≤ 0
- SPOT peptide array binding signal intensity (ScNbp2): 20
- SPOT peptide array binding signal intensity (ScPex13): 1080
- SPOT peptide array binding signal intensity (ScRvs167): 2000
- SPOT peptide array binding signal intensity (ScSho1): ≤ 0
- SPOT peptide array binding signal intensity (ScSla1-D1-D2): 760
- SPOT peptide array binding signal intensity (ScSla1-D3): 11
- SPOT peptide array binding signal intensity (SpAbp1-D1): 16
- SPOT peptide array binding signal intensity (SpBbc1): 104
- SPOT peptide array binding signal intensity (SpBzz1-D1): 877
- SPOT peptide array binding signal intensity (SpBzz1-D2): ≤ 0
- SPOT peptide array binding signal intensity (SpCyk3): 9
- SPOT peptide array binding signal intensity (SpHof1): 178
- SPOT peptide array binding signal intensity (SpHof1-2): 78.5
- SPOT peptide array binding signal intensity (SpHof1-3): 66.5
- SPOT peptide array binding signal intensity (SpHse1): 8.25
- SPOT peptide array binding signal intensity (SpLsb1): 712
- SPOT peptide array binding signal intensity (SpLsb4): 4540
- SPOT peptide array binding signal intensity (SpMyo1): 113
- SPOT peptide array binding signal intensity (SpNbp2): 1.5
- SPOT peptide array binding signal intensity (SpPex13): 3
- SPOT peptide array binding signal intensity (SpRvs167): 1970
- SPOT peptide array binding signal intensity (SpSla1-D1-D2): 15.5
- SPOT peptide array binding signal intensity (SpSla1-D3): ≤ 0
